Compound activity: PubChem, National Center for Advancing Translational Sciences (NCATS)
MARV entry inh = Marburg virus entry inhibition. Marburg virus pseudotyped entry inhibition, cell reporter. 1.8% of 300,000 active. Potency, µM (highest dose often 37.8 µM), for the others: top-dose activity change, negative = inhibition, usual class: inhibitors; calls by dose curve; tested in HEK293 cells; further: potency means the concentration at half of the fitted maximal effect
HCMV inh = blocks human cytomegalovirus replication. HFF cells, HCMV-luciferase reporter, 72 h; hits give low values. activity change, negative = inhibition, % at 57.5 µM. 4.5% of 410,000 active. AID 1259415; in the data active means activity change below about -60%; inconclusive means no clear call, values can overlap the other calls; inactive means above about -39%
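HFF cells seeded 16 h at 37C, treated with compounds, infected with luciferase-reporter HCMV at MOI 1 PFU/cell; luciferase read at 72 h post infection, normalized to buffer-only and Salinomycin controls.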
LASV entry inh = inhibitors of Lassa virus binding or cell entry; 1.2% of 300,000 active; Potency, µM (highest dose often 37.9 µM), without a hit: at the top dose activity change, negative = inhibition, usual class: inhibitors; Lassa virus pseudotype entry inhibition, cell reporter; AID 540256; calls by dose curve; tested in HEK293 cells; further: potency means the concentration at half of the fitted maximal effect; nearly all actives have a fitted effect of over 50% in size
Pf growth 96h = P. falciparum growth inhibition at 96 hour, primary screen for plastid delayed-death inhibitors; P. falciparum luciferase reporter growth, 96 h; Potency, µM (top dose mostly 28.7 µM), for the others: at the highest dose activity change, negative = inhibition, most hits filed as inhibitors; 6.9% of 320,000 active; AID 504834; further: potency means the concentration at half of the fitted maximal effect
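Compounds incubated with erythrocytes infected by luciferase-expressing P. falciparum (2% hematocrit, 0.05% parasitemia final) for 96 hours, 37 C in 5% CO2. Growth inhibition scored as decreased luciferase luminescence.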
Pf growth 48h = inhibits P. falciparum growth in the first generation, 48 h. P. falciparum luciferase growth in erythrocytes, 48 h. Potency, µM (doses to about 28.7 µM), inactives show at the highest dose activity change, negative = inhibition, actives largely listed as inhibitors. 5.9% of 310,000 active; further: potency means the concentration at half of the fitted maximal effect
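Cell-based growth assay: transgenic P. falciparum expressing firefly luciferase, cultured in red cells within RPMI 1640 containing 0.5% w/v Albumax, 24 mM bicarbonate and gentamycin. A drop in luciferase activity indicates inhibition.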
HCV inhibitor = blocks hepatitis C virus | 3.4% of 340,000 active | Potency, µM (series often up to 41.8 µM), without a hit: at the highest dose activity change, negative = inhibition, actives largely listed as inhibitors | Huh7.5.1 HCVcc-Cre infection, luciferase reporter, 44 h; further: potency means the concentration at half of the fitted maximal effect
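Seed cells (1,000/well) for 4 h; treat with compound and infect with HCVcc-Cre, moi about 0.5. Incubate 44 h, then detect luciferase activity.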
* marks the source's active call; other numbers are inactive results; ? = inconclusive; · = no result shown; [ ] = dose if it differs, or a comment. Rows were chosen to be rich in hits. Some 14% of all compounds tested hit in one or more screens of this group. Unless noted, the call rests on the fitted dose curve; in most records, active means well fitted inhibition curve with a large enough effect; inconclusive means small, poorly fitted or top-dose-only effect, or another doubt; inactive means no such curve, though single readings can be large or run the other way. On the % scale 0 is the no-effect control and ±100 the full control effect.

SMILES	MARV entry inh	HCMV inh	LASV entry inh	Pf growth 96h	Pf growth 48h	HCV inhibitor
CNC(=O)Cn1nc(-c2ccc(C)cc2)c2ccccc2c1=O	-25%[46.1 µM]	22	-24%[46.1 µM]	0%	5%	15%
COc1ccc(-c2nc3scc(CCNS(=O)(=O)c4ccc(F)cc4C)n3n2)cc1	·	?	10%[46.1 µM]	·	·	·
CNC(=S)N(Cc1cc2cc(C)ccc2n2nnnc12)CC(C)(C)CN(C)C	·	-38	·	5.9µM*	?	12%
COc1ccc(CC(=O)NCCc2cn(C)c3ccccc23)cc1OC	·	-17	·	·	·	·
c1ccc(Nc2nc3ccccc3[nH]2)nc1	-26%	-68*	?	?	?	-2%
OC[C@@H]1CN(CCN2CCOCC2)C[C@H](n2cnc3c(N4CCOCC4)ncnc32)O1	·	3	·	·	·	·
O=C(CSc1nnc(-c2ccccc2)c(-c2ccccc2)n1)NC1CCCCC1	·	?	0%[46.1 µM]	·	·	·
O=C(COc1ccccc1)NC(NC(=S)Nc1ccccc1O)C(Cl)(Cl)Cl (stereo not drawn)	?	-1	?	6%	?	-4%
C[C@H](CO)N1C[C@H](C)[C@@H](CN(C)C(=O)CN2CCOCC2)Oc2cc(Br)ccc2S1(=O)=O	·	9	·	·	·	·
CC(C)(C)c1ccc(C(=O)Nc2ccc(S(=O)(=O)Nc3cnc4ccccc4n3)cc2)cc1	?	-70*	-8%	9%	13µM*	14%
CCN(CC)S(=O)(=O)c1ccc2c(c1)N(CC(=O)Nc1c(C)cccc1C)C(=O)C1CCCN21 (stereo not drawn)	-27%[46.1 µM]	30	0%[46.1 µM]	·	·	·
O=CN1CCN(C(=O)C(=O)c2cn(CC(=O)N3CCCCC3)c3ccccc23)CC1	·	6	·	9%	-14%	5%
Cc1nc(-c2ccccc2)sc1-c1nc(-c2ccncc2)ncc1S(=O)(=O)c1ccccc1	4.5µM*	-82*	?	1.7µM*	?	?
CCC(C(=O)NCc1cccc(C)c1)n1nc(C)c2c(C)n(-c3ccccc3)nc2c1=O (stereo not drawn)	·	?	·	20%	?	13µM*
CC(C)=CCC1=C(OCC(=O)O)C(=O)c2ccccc2C1=O	·	57	·	2.9µM*	13µM*	-5%
Cc1ccc(Nc2nc(NCC3CCCO3)nc(N)c2[N+](=O)[O-])cc1 (stereo not drawn)	4%	-27	-8%	12µM*	-28%	?
CC[C@]1(C(=O)OC)[C@H]2C(=O)N(C)C(=O)[C@H]2[C@H]2CN=C(SCc3ccc(Cl)cc3)N21	·	-34	·	·	·	-5%
CCOc1ccc2oc(=O)cc(CN3CCN(c4cc(C)ccc4C)CC3)c2c1	-7%[46.1 µM]	-20	-13%[46.1 µM]	·	·	·
CCC1(C)Cc2c(sc3nc(SC)[nH]c(=S)c23)CO1 (stereo not drawn)	-3%[46.1 µM]	·	?	20%	·	4%
COc1ccccc1-c1cc2nc(-c3ccccc3)cc(N3CCN(C(=O)c4ccco4)CC3)n2n1	·	-100*	·	·	·	·
O=[N+]([O-])c1cccc(C=NNc2ccc3ccccc3n2)c1O	2.2µM*	-97*	2.5µM*	·	·	?
COc1cccc(OC)c1C(=O)NC(=S)Nc1ccc2c(c1)C(=O)N(C)C2=O	?	-15	5%	?	1.7µM*	10%
O=C(Nc1ccc(OC(F)F)c(Cl)c1)[C@@H]1CCCN1C(=O)c1cccs1	2%	3	?	4.1µM*	?	-4%
CN(C)c1ccc(C(=O)N2CCCC(CCC(=O)N3CCN(c4ccccn4)CC3)C2)cc1 (stereo not drawn)	-20%	4	-9%	?	?	?
Cc1ccc(NC(=O)CN2C(=O)NC(Cc3c[nH]c4ccccc34)C2=O)cc1S(=O)(=O)N1CCCCC1 (stereo not drawn)	?	-8	-5%	?	-12%	11µM*
CC(=O)Nc1ccc(S(=O)(=O)/N=C2\C(=O)c3ccccc3C([O-])=C2n2cc[n+](-c3ccccn3)c2)cc1	·	?	·	4.7µM*	1.5µM*	-5%
CSCCC(NS(=O)(=O)c1ccc(C)cc1)C(=O)Nc1ccc(C)cn1 (stereo not drawn)	21%	-28	9%	-12%	-17%	-9%
O=C(N/N=C/c1ccc(Cl)c([N+](=O)[O-])c1)c1ccc2nc[nH]c2c1	20%	-38	-10%	?	3.3µM*	8%
